Reference: PubChem BioAssay (NCATS)
Records with an inconclusive call do not appear. A number with no mark means an inactive call. Activity calls are given as the source filed them. Calls follow the shape of the dose curve; as a rule, active = well fitted inhibition curve with a large enough effect; inconclusive = small, poorly fitted or top-dose-only effect; inactive = flat fitted curve, though single readings scatter.

The compounds below were run on CRL-7250 (assay: Cytotoxic Profiling of Annotated Libraries Using Quantitative High-Throughput Screening (AID 1296008; also: nearly all actives have a fitted effect of over 60% in size)). Conditions: Five cell lines viability, CellTiter-Glo ATP luminescence, 48-72 h; max response: hits give low values.
Method in brief: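 Compounds were pin-transferred onto cells and incubated 48 or 72 hr at 37 degree Celsius, 95% humidity. CellTiter-Glo was added, plates sat 10 min at room temperature, then ATP-coupled luminescence was imaged as the viability read-out.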
% is scaled to controls: 0 for no effect and ±100 for the full control effect; potency is read from the fitted curve at half-maximal effect.

Row | Structure (SMILES) | max response | outcome | Potency
1 | CC1(C)CCC2(C(=O)OC3OCC(O)C(O)C3O)CCC3(C)C(=CCC4C5(C)CC(O)C(OC6OC(COC7OCC(O)C(O)C7O)C(O)C(O)C6O)C(C)(C)C5CCC43C)C2C1 (configuration not stated) | 1.81% |  | 
2 | C=CC1C(OC2OC(CO)C(O)C(O)C2O)OC=C2C(=O)N3C(C(=O)O)Cc4c([nH]c5ccccc45)C3CC21 (configuration not stated) |  | inactive | 
3 | COc1cc2c(cc1OC)N1C(=O)C[C@]34C=CCN5CC[C@@H]2[C@@H](CC3)[C@]514 |  | inactive | 
4 | C[S+](CC[C@H](N)C(=O)[O-])C[C@H]1O[C@@H](n2cnc3c(N)ncnc32)[C@H](O)[C@@H]1O (some centres not stated) | -13.4% |  | 
5 | COc1ccc(C(O)C(C)OC2OC(CO)C(O)C(O)C2O)cc1 (configuration not stated) | -9.11% |  | 
6 | COc1cc2c3c(cc4ccccc4c3c1O)NC2=O | 4.86% |  | 
7 | C=C1CCCC2(C)CC3(OC)OC(=O)C(C)=C3CC12 (configuration not stated) | 2.37% |  | 
8 | CC(C)c1nnc(-c2ccc(-c3ccccc3)nc2)n1-c1cccc2nonc12 | -7.02% |  | 
9 | CC[C@H](CO)Nc1nc(NCc2ccc(-c3ccccn3)cc2)c2ncn(C(C)C)c2n1 |  |  | 92 nM (active)
10 | CC(Nc1ncnc2nc[nH]c12)c1cc2cccc(Cl)c2c(=O)n1-c1ccccc1 (configuration not stated) | -7.8% |  | 
11 | O=C1Nc2ccccc2C(O)(c2ccccc2)C1O (configuration not stated) | 0.0908% |  | 
12 | Cc1oc2ccccc2c1CNC(=O)NCc1cccs1 | 1.28% |  | 
13 | O=C1CCC(=O)N(O)CCCCCNC(=O)CCC(=O)N(O)CCOCCNC(=O)CCC(=O)N(O)CCCCCN1 | -5.63% |  | 
14 | COc1ccc(-c2ccc(-c3cn(C(=O)N4CCCCC4c4ccccc4)nn3)cc2)cc1 (configuration not stated) |  | inactive | 
15 | CC(C)(C)c1ccc(S(=O)(=O)Nc2ccc(Cl)cc2C(=O)c2cc[n+]([O-])cc2)cc1 | -19.6% |  | 
16 | CN1CCN(Cc2ccc(-c3cnc4[nH]cc(-c5ccc6[nH]ccc6c5)c4c3)cc2)CC1 |  |  | 10300 nM (active)

Row | Structure (SMILES) | max response | outcome | Potency
17 | CC(=O)O[C@@H]1C[C@@H](OC(C)=O)C(C)(C)/C=C/[C@H](C)[C@H](OC(C)=O)[C@@]2(O)C[C@H](C)[C@H](OC(=O)c3ccccc3)[C@@H]2/C=C/1C | -20.7% |  | 
18 | CO[C@@H](C)Cn1c(=O)n(C)c2cnc3ccc(-c4cncc(C(C)(C)O)c4)cc3c21 |  |  | 82 nM (active)
19 | COc1c2c(cc3c1-c1c(cc4c(c1OC)OCO4)CC(C)C(C)C3)OCO2 (configuration not stated) | 1.23% |  | 
20 | COc1cc(N2CCC(N3CCN(C)CC3)CC2)ccc1Nc1ncc(Cl)c(-c2c[nH]c3ccccc23)n1 |  |  | 10300 nM (active)
21 | Cc1ccc(F)cc1C(=O)Nc1ccc(C(=O)N2Cc3cccn3Cc3ccccc32)c(Cl)c1 | -11.2% |  | 
22 | C[C@@H]1CCC2C(C)(C)[C@H](O)CC[C@]2(C)[C@@]12Cc1c(O)cc3c(c1O2)CN([C@@H](CCC(=O)O)C(=O)O)C3=O (some centres not stated) |  | inactive | 
23 | Cc1ccc(S(=O)(=O)Cc2nc(-c3ccc(C(=O)NCc4cccnc4)cc3)oc2C)cc1 |  |  | 65.1 nM (active)
24 | COc1cc(OC)c(/C=C/S(=O)(=O)Cc2ccc(OC)c(NCC(=O)O)c2)c(OC)c1 |  |  | 231 nM (active)
25 | c1cc(Nc2cc(C3CC3)[nH]n2)nc(Nc2ccc3nc[nH]c3c2)n1 |  |  | 820 nM (active)
26 | COc1ccc2nc(S(=O)(=O)Cc3ncc(C)c(OC)c3C)[nH]c2c1 | -21.3% |  | 
27 | Cc1ccc(S(=O)(=O)c2ccc([N+](=O)[O-])o2)cc1 |  |  | 5800 nM (active)
28 | C=C1[C@@H]2CC[C@@H]3[C@@](CCC4C(C(=O)O)(C(=O)O)C[C@@H](O[C@@H]5O[C@H](CO)[C@@H](O)[C@H](O)[C@H]5OC(=O)CC(C)C)C[C@]43C)(C2)[C@H]1O (some centres not stated) | -6.97% |  | 
29 | COc1cc(Nc2nc3ccccc3nc2NS(=O)(=O)c2ccc(NC(=O)c3ccc(OC)c(C)c3)cc2)cc(OC)c1 | -3.06% |  | 
30 | CC(C)(C)C(=O)CN1C(=O)[C@H](NC(=O)Nc2cccc(C(=O)O)c2)CN(C2CCCCC2)c2ccccc21 | 1.1% |  | 
31 | COc1ccc(-n2[nH]c(=O)c3[nH]c4cc(Cl)ccc4c(=O)c3c2=O)c(C)c1 | 1.23% |  | 
32 | C[C@H](C/C=C/C(C)(C)O)[C@H]1CC[C@@]2(C)[C@@H]3[C@@H](O[C@@H]4O[C@H](CO)[C@@H](O)[C@H](O)[C@H]4O)C=C4C(CC[C@H](O)C4(C)C)[C@]3(C=O)CC[C@]12C (some centres not stated) | -2.26% |  | 
